# HT1080 IDH1KD tx = toxicity to HT-1080 IDH1 knockdown cells (counter line); HT-1080 IDH1 knockdown viability, ATP luminescence, 48 h; hit rate 2% among 360,000; Potency, µM (series often up to 46.1 µM), inactives show at the highest dose activity, negative = toxicity, actives largely listed as cytotoxic;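 further: potency means the concentration at half of the fitted maximal effect; 0% = DMSO wells and -100% = cell-free medium wells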
#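 Cytotoxicity counter-line: IDH1KD HT-1080, 48 h, CellTiter-Glo. Curves classed by r2, magnitude and activity.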
# Giardia killer = kills Giardia lamblia. Giardia lamblia trophozoite viability. hit rate 0.15% among 340,000. AID 540267. activity change, % at 7.66 µM, hits read low; in the data active means activity change below about -80%; inconclusive means between about -30% and that limit;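 further: parasites exposed to compound for two days anaerobically before the ATP read; on the % scale 0 is the no-effect control and ±100 the full control effect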
#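 Compounds were tested on trophozoites seeded at 100 cells/well and held 48 hrs at 37 deg C anaerobically. An ATP-based luminescent kit measured the remaining live cells.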
# HT1080-NT tox = kills 2HG-producing HT-1080-NT fibrosarcoma cells; hit rate 1.6% among 360,000; AID 686970; Potency, µM (highest dose often 46.1 µM), for inactives: at the highest dose activity, negative = less viability, hits mostly cytotoxic; HT-1080-NT fibrosarcoma viability, CellTiter-Glo ATP luminescence, 48 h;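 further: NT is the 2HG producing partner of a matched IDH1 knockdown line; potency means the concentration at half of the fitted maximal effect; 0% = DMSO-treated cells and -100% = media-only wells without cells; nearly all actives have a fitted effect of over 55% in size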
#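 Read-out is CellTiter-Glo luminescence after 10 minutes at room temperature, following 48 hours' compound treatment of HT-1080-NT cells (750 cells/well, RPMI, 5% FBS, 37 degrees C).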
# TGFb inhibitor = TGF-b pathway inhibition | HepG2 CAGA-GFP TGF-b/SMAD3 reporter, GFP fluorescence, 18 h; TGF-beta stimulated, 500 pg/mL final | Potency, µM (highest dose often 46.1 µM), for inactives: at the top dose activity, negative = inhibition, actives largely listed as inhibitors | hit rate 1.2% among 410,000; further: potency means the concentration at half of the fitted maximal effect; on the % scale 0 is the no-effect control and ±100 the full control effect; nearly all actives have a fitted effect of over 65% in size
#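 Cell-based qHTS in HEPG2 carrying a CAGA-GFP Smad reporter; compounds added before 500 pg/mL final TGF-beta, 18 h incubation at 37 degrees C, GFP fluorescence quantified per cell by imaging cytometry.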
# HepG2 tox = HepG2 cytotoxicity, counter-screen for TGF-b inhibitors; HepG2 CAGA-GFP viability, ATP luminescence, 18 h; Potency, µM (series often up to 46.1 µM), inactives show top-dose activity change, negative = cytotoxicity, hits mostly cytotoxic; hit rate 0.76% among 410,000; AID 588856; further: potency means the concentration at half of the fitted maximal effect
#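 CellTiter-Glo luminescence gave cytotoxicity after 18 hours at 37 degrees C. The cells were HepG2 CAGA-GFP in 1% FBS DMEM, stimulated with 500 pg/mL TGF-beta after compound addition. %Activity was normalised to no-cell wells (complete cell-killing) and DMSO (no toxicity), and curves were fitted and classified.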
# IL-1B inflam inh = inflammasome signaling inhibition, IL-1 beta readout. THP-1 LPS/ATP IL-1B secretion, AlphaLISA, 16 h; hits give low values. activity change, % at 57.5 µM. hit rate 4.7% among 360,000; in the data active means activity change below about -50%; inconclusive means mostly about -30% to -49%; further: on the % scale 0 is the no-effect control and ±100 the full control effect
#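 THP-1 cells pretreated 1 hr with compounds (up to 57.5 uM final), then stimulated with LPS (250 ng/mL final) plus ATP (1.25 mM final); secreted IL-1B measured by AlphaLISA after 16 hr, decreased signal indicating inhibition.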
# * marks the source's active call; other numbers are inactive results; ? = inconclusive; . = no result shown; [ ] = another dose, or the depositor's remark. In the library only some 6.5% were active in any assay of this set; here they are far more common. Unless noted, the call rests on the fitted dose curve; in most records, active means well fitted curve in the direction sought with a large enough effect; inconclusive means small, poorly fitted or top-dose-only effect, or another doubt; inactive means no such curve, though single readings can be large; an effect the other way counts as inactive or inconclusive.
SMILES,HT1080 IDH1KD tx,Giardia killer,HT1080-NT tox,TGFb inhibitor,HepG2 tox,IL-1B inflam inh
CCOC(=O)C1CCN(C(=O)c2ccc(C)c(NC(=O)c3nsc4ccccc34)c2)CC1,.,.,.,19%,13%,.
CN(Cc1ccccc1)C1=CC(=[N+]2CCCCC2)CC(C)(C)C1,?,36,?,11µM*,-26%,-70*
C[C@@H](CN1C2=NC[C@H](Cc3ccc(O)cc3)N2C[C@H]1Cc1ccc(O)cc1)NC(=O)CCC1CCCCC1,1%,1,10%,0%,0%,-23
Cn1nc(N)c2ncc(-c3ccc(Cl)cc3)nc21,?,.,-2%,-5%,-14%,0
CC(=NNC(=S)N1CCN(C2CCCCCC2)CC1)c1ccccn1,?,4,21µM*,?,-79%,-98*
CC(C)c1c(C(=O)N/N=C/c2ccc(C(F)(F)F)cc2)nnn1-c1nonc1N,26µM*,16,?,?,-17%,18
COc1ccc(C(=O)C2CCCN(Cc3c(F)ccc(F)c3F)C2)c(OC)c1 (stereo not given),-7%,-17,5%,-1%,-21%,-66*
O=C1N=C(N2CCOCC2)SC1=Cc1ccco1,5%,12,12%,-2%,1%,-4
Cc1onc(-c2ccccc2)c1CNC(=O)Nc1cccc(Cl)c1,?,-4,-6%,?,-21%,-66*
CCOc1ccccc1OCCOc1ccccc1CC,14%,-14,12%,-37%,6%,-8
Oc1ccc(C[C@@H](CN2CCCC2CN2C(=S)NC[C@@H]2Cc2ccccc2)N2C[C@H](Cc3ccccc3)N(CC3CCCCC3)C2=S)cc1 (stereo not given in full),8%,.,1%,.,.,-8
CCN1CCN(c2ccc(NC(=O)c3ccc(Br)o3)cc2)CC1,-5%,16,-5%,5%,-13%,-6
O=C(N/N=C/c1ccc(N2CCOCC2)cc1)c1ccccc1OCCOc1ccccc1,?,-14,-20%,-5%,-22%,-65*
COc1cccc(N2C(=O)Nc3ccccc3C2(O)C(=O)NCc2ccc3c(c2)OCO3)c1 (stereo not given),-2%,-18,-1%,?,-2%,19
CCc1c(C2(O)CCCCC2)[nH]c2ccc(C(F)(F)F)cc12,-12%,3,?,11µM*,-110%,-52*
Cc1ccc2nc(SCC(=O)Nc3ccc(C)c([N+](=O)[O-])c3)[nH]c2c1,-1%,-5,2%,-24%,-13%,-8
O=C(O)c1ccc(Nc2cc(Cl)c3nonc3c2[N+](=O)[O-])cc1,6%,11,2%,1%,2%,5
COc1ccc(Cl)cc1CC1(C)C(=O)Nc2ccc(-c3ccccc3OC)cc21 (stereo not given),?,.,?,?,-94%,-10
O=C(c1nc(-c2ccc(Cl)cc2)n2c1CCCCC2)N1CCN(c2ccccc2)CC1,.,.,.,-15%,2%,.
CC(=O)c1cccc(NC(=O)CC2Oc3ccc(C)cc3NC2=O)c1 (stereo not given),2%,14,6%,7%,-19%,-17
CC(=O)c1ccc(-c2cnc3c(NC=O)cc(-c4ccc(C(=O)NC5CC5)cc4)cn23)cc1,7.3µM*,.,15µM*,?,5%,-64*
COc1ccc(N2CC(C(=O)Nc3ccc(S(=O)(=O)N4CCOCC4)cc3)CC2=O)cc1 (stereo not given),17%,32,-3%,2%,-11%,-13
Cc1nnc(Sc2cc(NCCO)c([N+](=O)[O-])c3nonc23)s1,?,-5,?,?,-49%,2
N#CC(C#N)=NNc1ccc(S(=O)(=O)N2CCCCC2)cc1,-9%,0,-4%,7.9µM*,-44%,9
COc1ccc(C=CC(=O)c2ccc([N+](=O)[O-])cc2)cc1,-20%,-24,12%,0%,14%,0
SMILES,HT1080 IDH1KD tx,Giardia killer,HT1080-NT tox,TGFb inhibitor,HepG2 tox,IL-1B inflam inh
COc1ccccc1/C=N/NC(=O)c1cc2c(OC)c(OC)ccc2[nH]1,4.1µM*,-1,7.3µM*,-10%,-2%,32
CC(C)(C)NC(=O)c1cccc(NC(=O)c2ccco2)c1,-3%[9.24 µM],5,-2%,21%,14%,-6
CCOc1ccc(NCc2cccn2-c2nnc(N3CCC(C(=O)NCCCN4CCCCC4CC)CC3)s2)cc1 (stereo not given),-19%,6,-24%,-20%,14µM*,-69*
COc1ccc(C(=O)NCC(=O)OCCOc2ccc(Cl)cc2)cc1OC,1%,-11,-3%,14%,0%,-56*
CCN(CC)CCCC(C)NC(=O)c1ccc(C(F)(F)F)cc1 (stereo not given),-3%,3,-1%,-8%,6%,-50*
O=C(NNC(=O)c1cccc2ccccc12)c1ccc(Cl)cc1,17%,9,1%,1%,-4%,-13
COc1cc(SC)ccc1C(=O)Nc1ccc2c(c1)OCO2,?,-8,-30%,3%,-4%,-63*
O=C(/C=C/c1ccc(-c2ccccc2[N+](=O)[O-])o1)c1ccc(F)cc1,-28%[9.24 µM],-3,16µM*,?,11µM*,-99*
S=C(Nc1ccc(Cl)cc1)NC1CCN(Cc2ccccc2)CC1,-1%,40,4%,?,-51%,-94*
COC(=O)C(C(=O)OC)=C(/C=C/C=C/N(C)C)N(C)C,7%,-1,6%,2%,4%,11
Cc1ccc(Cl)cc1N1CCN(C(=O)CCCn2c(=O)[nH]c3ccc(Br)cc3c2=O)CC1,.,.,.,11µM*,-36%,.
COc1cc(CN2CCCC(CO)(Cc3ccccc3C)C2)cc2c1OCO2 (stereo not given),?,10,-29%,-28%,-1%,-63*
O=C(N/N=C/c1ccc([N+](=O)[O-])s1)c1ccccc1Br,16µM*,-96*,?,11µM*,10µM*,-63*
CCN(CC)C(=S)Sc1c(-c2ccccc2)c2cc(Cl)ccc2[nH]c1=O,?,-1,-17%,?,-3%,-61*
CON(c1nc(Cl)nc(N(C)C)n1)S(=O)(=O)c1ccc(C)cc1,?,-6,-16%,-23%,-13%,-63*
COC(=O)N/N=C/c1ccccc1OCc1ccccc1,5%,-15,4%,-8%,-13%,-14
CC(C)(C)NCc1cc(Cl)ccc1OCc1cccs1,-16%,13,-13%,5%,-30%,0
O=c1c(C(c2ccc(Br)cc2)c2c(O)nc3n(c2=O)CCS3)c(O)nc2n1CCS2,4%,6,3%,13%,-22%,-69*
O=C1CCC/C1=c1\s/c(=C/c2cccnc2)c(=O)n1-c1ccccc1,-1%,9,2%,1%,-4%,-73*
O=C1CCCN1c1ccc(S(=O)(=O)Nc2ccc3c(c2)OCCO3)cc1,?,0,5µM*,-26%,0%,-10
